Assay outcomes from PubChem.
Sampled rows, rich in hits. Any-hit rate of the full collection: about 6.8%.
T cruzi growth: inhibitors of T. cruzi proliferation | T. cruzi beta-gal in NIH3T3, GalScreen luminescence, 90 h | inhibition, % at 8.34 µM | 5.9% of 77,000 active | AID 624255;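 active means mean inhibition above about 93%, with at least 55% of replicates each passing it, limit read from the data, passing the limit was not always enough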
Pf Dd2 inh: P. falciparum Dd2 growth inhibition. SYBR Green, 72 h; active compounds read low. activity change, % at 10 µM. 2.3% of 94,000 active. AID 1159554; in the data active means activity change below about -80%
C diff growth: inhibitors of Clostridium difficile growth; AID 1259249; growth activity, negative = inhibition, % at 16 µg/mL (by protocol); Clostridium difficile clinical isolate growth, OD600, 24 h; active compounds read low; 0.25% of 86,000 active;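 active means mean growth activity at or below -80% and every replicate also at or below -80%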
Each line names hits and unclear results; the compound was inactive in the other large screens; ! = not confirmed by another sample.

C[C@H](CO)N1C[C@H](C)[C@H](CN(C)C(=O)Nc2ccc3c(c2)OCO3)Oc2ncc(C#CC(C)(C)O)cc2C1=O	none
C[C@@H]1CN([C@H](C)CO)S(=O)(=O)c2ccc(-c3cccnc3)cc2O[C@H]1CN(C)CC1CC1	none
CCS(=O)(=O)N1CCCCN2[C@H](CO)[C@@H](c3ccc(-c4cccc(C#N)c4)cc3)[C@H]2C1	none
C[C@@H]1CN([C@H](C)CO)C(=O)c2cccc(NC(=O)C3CCCCC3)c2O[C@@H]1CN(C)Cc1ccc(C(=O)Nc2ccccc2N)cc1	Pf Dd2 inh -84
CC(=O)N(C)C[C@@H]1Oc2cc(-c3ccc(F)cc3)ccc2S(=O)(=O)N([C@H](C)CO)C[C@H]1C	none
Cc1noc(C)c1S(=O)(=O)N(C)C[C@@H]1OCCCC[C@H](C)Oc2ccc(NC(=O)c3ccccc3)cc2C(=O)N([C@@H](C)CO)C[C@H]1C	Pf Dd2 inh -88.0
COc1ccc(S(=O)(=O)Nc2ccc3c(c2)C(=O)N([C@@H](C)CO)C[C@H](C)[C@@H](CN(C)C(=O)Nc2cccc4ccccc24)OCCCC[C@H](C)O3)cc1	none
CO[C@@H]1CN(C)C(=O)c2cc(NC(=O)Nc3cccc(Cl)c3)ccc2OC[C@@H](C)NC[C@@H]1C	Pf Dd2 inh -84.8 (no result: C diff growth)
COc1ccc(S(=O)(=O)N(C)C[C@H]2Oc3cc(-c4cccc(F)c4)ccc3S(=O)(=O)N([C@H](C)CO)C[C@H]2C)cc1	none (no result: T cruzi growth)
CN1C(=O)c2cc(NC(=O)C3CCCCC3)ccc2OC[C@@H]2O[C@H](CC(=O)NC3CCCC3)CC[C@H]21	none
COCC(=O)Nc1ccc2c(c1)OC[C@H](C)N(CCc1ccccc1)C[C@@H](C)[C@H](OC)CN(C)C2=O	none (no result: C diff growth)
COc1ccc2c3c(n(C)c2c1)[C@H](CO)NCC31CN(Cc2ccc(F)cc2)C1	Pf Dd2 inh -84 (no result: T cruzi growth)
C[C@@H]1CCCCO[C@@H](CN(C)C(=O)Nc2cccc3ccccc23)[C@H](C)CN([C@H](C)CO)C(=O)c2cc(NC(=O)c3ccncc3)ccc2O1	Pf Dd2 inh -84.5
Cc1cccc(-c2ccc(C3[C@@H]4CN(Cc5cccc(F)c5)C[C@H]3N4)cc2)c1 (stereo partly drawn)	C diff growth -97 (no result: T cruzi growth)
C[C@@H]1CN([C@H](C)CO)C(=O)Cc2cc(NS(=O)(=O)c3ccc(Cl)cc3)ccc2O[C@H]1CN(C)Cc1ccc(C(=O)O)cc1	none
O=C(C[C@@H]1CC[C@H](NC(=O)c2cccnc2)[C@@H](CO)O1)NCc1ccncn1	none
O=C(C1CCC1)N1C[C@H]2[C@@H](c3ccccc31)[C@H](CO)N2C(=O)c1ccccc1	none
C[C@H](NC(=O)C[C@H]1C[C@@H]2c3cc(NC(=O)CN(C)C)ccc3O[C@@H]2[C@H](CO)O1)c1ccccc1	none
C[C@H](CO)N1C[C@H](C)[C@@H](CN(C)Cc2cccc(C(=O)Nc3ccccc3N)c2)OCc2ccccc2-c2c(n(C)c3ccccc23)C1=O	Pf Dd2 inh -91 (no result: T cruzi growth)
COC(=O)c1cn(-c2cccc(N)c2)nn1	none (no result: T cruzi growth, Pf Dd2 inh)
O=C(NCC[C@@H]1CC[C@@H](NS(=O)(=O)c2cccc(Cl)c2)[C@@H](CO)O1)c1cnccn1	none
COc1cccc(C#Cc2cnc3c(c2)C(=O)N([C@@H](C)CO)C[C@H](C)[C@@H](CN(C)C(=O)C2CCOCC2)O3)c1	Pf Dd2 inh -82.6 (no result: T cruzi growth)
C[C@H](CO)N1C[C@H](C)[C@@H](CN(C)C(=O)Nc2cc(F)ccc2F)Oc2cc(/C=C/c3ccccc3)ccc2S1(=O)=O	none (no result: T cruzi growth)
C[C@H](CO)N1C[C@H](C)[C@@H](CN(C)S(=O)(=O)c2ccc(F)cc2)OCCCC[C@H](C)Oc2ccc(NC(=O)Nc3ccc(C(F)(F)F)cc3)cc2C1=O	none (no result: C diff growth)
CCCC(=O)Nc1ccc2c(c1)OC[C@H](C)N(C(=O)c1ccncc1)C[C@@H](C)[C@H](OC)CN(C)C2=O	none (no result: C diff growth)
C[C@H]1CCCCO[C@H](CN(C)C(=O)Nc2ccc(C(F)(F)F)cc2)[C@@H](C)CN([C@@H](C)CO)C(=O)c2cc(NS(=O)(=O)c3ccc(Cl)cc3)ccc2O1	Pf Dd2 inh -83
Cc1ccc(S(=O)(=O)N(C)C[C@H]2OCCCC[C@H](C)Oc3ccc(NC(=O)c4ccccc4)cc3C(=O)N([C@H](C)CO)C[C@H]2C)cc1	Pf Dd2 inh -81 (no result: C diff growth)
C[C@@H]1CN([C@@H](C)CO)C(=O)c2cc(NC(=O)Cc3ccccc3)ccc2O[C@@H]1CN(C)S(=O)(=O)c1cn(C)cn1	none (no result: C diff growth)
CC(C)CC#Cc1ccc2c(c1)O[C@@H](CN(C)Cc1cccc(F)c1)[C@H](C)CN([C@H](C)CO)S2(=O)=O	Pf Dd2 inh -92.0
Cc1ccc(-c2ccc3c(c2)O[C@H](CN(C)S(C)(=O)=O)[C@@H](C)CN([C@@H](C)CO)S3(=O)=O)cc1	none
C[C@@H]1CCCCO[C@H](CN(C)Cc2ccccc2)[C@@H](C)CN([C@@H](C)CO)C(=O)c2cc(NC(=O)c3ccccc3)ccc2O1	none
COc1ccc(S(=O)(=O)N(C)C[C@@H]2Oc3cc(C#CC4CCCCC4)ccc3S(=O)(=O)N([C@H](C)CO)C[C@@H]2C)cc1	none (no result: C diff growth)
C[C@@H]1CN([C@@H](C)CO)C(=O)Cc2cc(NC(=O)Cc3cn(C)c4ccccc34)ccc2O[C@@H]1CN(C)Cc1ccccc1	none
C[C@@H]1CCCCO[C@H](CN(C)C)[C@H](C)CN([C@H](C)CO)C(=O)c2cc(NS(=O)(=O)c3cn(C)cn3)ccc2O1	none
COc1ccc(NC(=O)Nc2ccc3c(c2)C(=O)N([C@@H](C)CO)C[C@@H](C)[C@H](CN(C)Cc2ccc4c(c2)OCO4)OCCCC[C@H](C)O3)cc1	none
COc1ccc2c3c([nH]c2c1)[C@H](CO)N(Cc1cc(F)ccc1F)CC31CCN(C(=O)CN(C)C)CC1	Pf Dd2 inh -81 (no result: T cruzi growth)
CNC[C@H]1Oc2ccc(NC(=O)C3CC3)cc2C(=O)N([C@@H](C)CO)C[C@H]1C	none
C[C@@H]1CCCCO[C@H](CN(C)C)[C@H](C)CN([C@@H](C)CO)C(=O)c2cc(NC(=O)Nc3ccc(C(F)(F)F)cc3)ccc2O1	Pf Dd2 inh inconclusive
O=C(C1CCCC1)N1CCCCN2[C@H](CO)[C@@H](c3ccc(C#CC4(O)CCCC4)cc3)[C@@H]2C1	none
C[C@H](CO)N1C[C@H](C)[C@H](CN(C)S(=O)(=O)c2ccc(F)cc2)Oc2ccc(NS(=O)(=O)c3ccc(Cl)cc3)cc2C1=O	Pf Dd2 inh -93
C[C@@H]1CN([C@H](C)CO)C(=O)c2cc(NC(=O)CCC(F)(F)F)ccc2O[C@H]1CN(C)C(=O)Nc1ccc2c(c1)OCO2	none
COc1cccc(-c2cccc(-c3nc(C(=O)NCCCN4CCOCC4)cc4c3[C@@H](CCO)N(S(=O)C(C)(C)C)C4)c2)c1 (stereo partly drawn)	none (no result: C diff growth)
C[C@@H]1CN([C@H](C)CO)C(=O)c2cc(NC(=O)Nc3cccc4ccccc34)ccc2O[C@@H](C)CCCCO[C@@H]1CN(C)S(=O)(=O)c1ccc(F)cc1	Pf Dd2 inh -87
C[C@H](CO)N1C[C@H](C)[C@@H](CN(C)C)Oc2cc(C#CC3CCCC3)ccc2S1(=O)=O	none
CN(C)CC(=O)N1[C@H](C#N)[C@@H](c2ccc(C#CC3CC3)cc2)[C@@H]1CO	none
COc1ccc2c3c(n(C)c2c1)[C@@H](CO)N(C(=O)Nc1ccc(F)cc1)CC31CN(C(=O)c2ccccc2F)C1	Pf Dd2 inh -91.8 (no result: T cruzi growth)
